Assay outcomes: PubChem, National Center for Advancing Translational Sciences (NCATS)
DRD3 agonist: agonists of human D3 dopamine receptor; max activation, %; hit rate 0.58% among 410,000; P35462; D3R DiscoveRx beta-arrestin cells, luminescence, 90 min; in the data active means max activation above about 30%; further: 0% is about no effect
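Agonist mode: compounds and dopamine controls were applied to plated cells for 90 min at 37 degrees C after an overnight attachment at 1500 cells/well. Luminescent read-out followed 30 - 60 minutes at room temperature with DiscoveRx detection reagent.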
D1 ag: agonists of human D1 dopamine receptor; HEK293 T-REx D1 cells, calcium flux, agonist mode; activation, % at 2 µM; hit rate 1% among 360,000; AID 504660; in the data active means activation above about 30%; further: 0% is about no effect
Target sequence (P21728 whole entry, looked up): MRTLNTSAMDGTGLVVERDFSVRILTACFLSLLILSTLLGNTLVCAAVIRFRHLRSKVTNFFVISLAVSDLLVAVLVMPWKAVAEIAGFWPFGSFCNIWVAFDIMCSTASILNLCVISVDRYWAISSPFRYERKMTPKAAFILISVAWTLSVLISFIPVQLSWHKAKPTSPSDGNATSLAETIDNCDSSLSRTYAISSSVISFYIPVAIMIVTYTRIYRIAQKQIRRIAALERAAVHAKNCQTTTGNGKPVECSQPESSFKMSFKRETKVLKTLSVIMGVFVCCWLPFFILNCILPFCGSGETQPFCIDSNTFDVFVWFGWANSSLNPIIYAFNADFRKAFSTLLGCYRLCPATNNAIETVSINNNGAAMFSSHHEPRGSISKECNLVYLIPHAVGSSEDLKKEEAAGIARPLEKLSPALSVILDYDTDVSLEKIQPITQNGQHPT
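Agonism was scored from calcium flux recorded over 180 s (1 read/s) after pintool compound addition, following a 10-cycle baseline. Cells were inducible force-coupled HEK293 TREx D1, plated overnight at 30 C and loaded with no-wash calcium dye.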
D1 PAM: human D1 dopamine receptor positive modulation; AID 504651; hit rate 0.036% among 360,000; potentiation, % at 10 µM; P21728; HEK293 TREx D1 cells, calcium flux, dopamine EC20 potentiation; in the data active means potentiation above about 30%; further: 0% is about no effect
DRD3 antagonist: D3 dopamine receptor (human) antagonism | P35462 | D3R cells, DiscoveRx beta-arrestin luminescence, antagonist mode; stronger effect = lower value | max response, negative = inhibition, % | hit rate 2.5% among 360,000; in the data active means max response below about -50%; inconclusive means no clear call, values can overlap the other calls; further: on the % scale 0 is the no-effect control and ±100 the full control effect
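Cells expressing the human receptor were seeded at 1500 cells/well, incubated overnight at 37 degrees C in 5% CO2, then exposed to library compounds with dopamine controls for 90 minutes at 37 degrees C before luminescent detection.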
D1 antag: human D1 dopamine receptor antagonism; hit rate 3.2% among 360,000; activity change, negative = inhibition, % at 10 µM; HEK293 TREx D1 cells, calcium flux, dopamine EC80; stronger effect = lower value; in the data active means activity change below about -30%; further: on the % scale 0 is the no-effect control and ±100 the full control effect
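Allosteric or orthosteric antagonism assessed as attenuation of the calcium response to EC80 dopamine, added 180 s after compound, in induced HEK293 Trex D1 cells loaded with no-wash calcium dye.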
The depositor's hits bear a star; ? = inconclusive; nt = no result given; ! = not confirmed by another sample. The list is not random: actives were taken first. Their share in the collection is about 6%.

SMILES	DRD3 agonist	D1 ag	D1 PAM	DRD3 antagonist	D1 antag
COc1ccc(Cc2nnc(NC(=O)c3cccs3)s2)cc1OC	6	2	-1	7	-23
CN1CCN(CCC(=O)N/N=C/c2cc([N+](=O)[O-])ccc2O)CC1	-24	4	10	-79*	-4
CCN1CCN(C(=O)NC2CC(=O)N(c3ccc(OC)cc3)C2)CC1 (stereo not given)	5	6	14	7	-4
C[C@H]1CNC(=O)c2c(C(=O)NC3CCN(C(=O)OC(C)(C)C)CC3)ncn21	-4	nt	nt	?	nt
CCOC(=O)NC(=O)CSc1ccc(S(=O)(=O)N(C)C2CCCCC2)cn1	-2	-1	-7	-6	-7
CC(C)(C)NC(=O)C1CCC(C)(C(=O)O)C1(C)C (stereo not given)	33*	4	3	15	2
Cc1ccc2[nH]c3nc(SCCN4CCOCC4)nnc3c2c1	-3	1	-2	-57*	5
O=C(NC(CSCc1ccccc1)C(=O)N/N=C/c1ccc(O)cc1O)c1ccc([N+](=O)[O-])cc1 (stereo not given)	50*	2	-2	20	-13
Cc1ccc(CNC(=O)CN2CCCC(C)C2)cc1 (stereo not given)	-6	2	-3	-71*	10
CCCCCn1c(CN2CCN(C(=O)OCC)CC2)nc2c1c(=O)n(C)c(=O)n2C	2	nt	nt	0	nt
COC(=O)c1ccc(CN=C(NS(=O)(=O)c2ccccc2)c2ccccc2)cc1	2	nt	nt	5	nt
COC(=O)C1CCN(Cc2ccc(OCCCN3CCN(c4ccc([N+](=O)[O-])cc4)CC3)cc2)CC1	-13	11	0	-52*	-27
Cn1c(=O)oc2cc(S(=O)(=O)N3CCC(C(=O)N4CCN(c5ccc(Cl)cc5)CC4)CC3)ccc21	-3	8	-3	nt	-18
COc1ccccc1CNc1ncnc2sccc12	18	31*	-8	6	-31*
CCCCOc1cccc(C(=O)N(Cc2ccc(Br)o2)C2CCS(=O)(=O)C2)c1 (stereo not given)	5	7	0	nt	1
CN1CCN(CCOC2Cc3ccccc3Sc3ccc(Cl)cc32)CC1 (stereo not given)	-8	29	-21	-63*	-66*
O=C(O)CCCCNCc1ccccc1	-11	1	1	-8	6
CC(=O)Nc1ccc(NC(=O)c2nc(S(=O)(=O)Cc3ccccc3)ncc2Cl)cc1	-1	5	-4	-29	13
S=C1NC[C@H](Cc2ccccc2)N1CC1CCN(CCCC2CCCC2)CC1	-43	nt	nt	-81*	nt
O=C(CSc1nnc(-c2cnccn2)n1Cc1ccco1)c1ccc(Cl)cc1	-9	-5	-5	-63*	4
CCCCn1nnnc1SCC(=O)N1CCN(C(=O)c2ccco2)CC1	0	5	1	3	-20
COc1ccc(C(CNS(=O)(=O)c2ccc(NC(C)=O)c(OC)c2)N2CCCC2)cc1 (stereo not given)	-2	nt	nt	-54*	nt
O=C(c1ccccc1)c1ccccc1C(=O)N1CCN(Cc2ccccc2F)CC1	-1	1	3	15	-3
CC(C)(C)NC(=O)C(c1ccncc1)N(Cc1cccs1)C(=O)Cn1nnc(-c2ccc(F)cc2)n1 (stereo not given)	1	0	-2	-2	-33*
COC(=O)c1ccc(-n2nnnc2SCC(=O)N2CCCCC2)cc1	-7	5	-4	18	-30*
SMILES	DRD3 agonist	D1 ag	D1 PAM	DRD3 antagonist	D1 antag
Cc1nnc(NC(=O)CSc2nnc(Cc3cccn3C)n2C)s1	0	2	11	-16	-37*
O=C(CCn1cnc2ccccc21)N=Nc1c(O)[nH]c2ccccc12	1	2	-9	-4	-77*
Cc1ccc(S(=O)(=O)c2ncccc2[N+](=O)[O-])cc1	-7	2	-2	-90*	-17
COc1ccc(CNC(=O)Cn2c(SCC(=O)Nc3ccc(OC)cc3)nc3ccccc32)cc1	3	1	1	nt	4
S=C(NCc1ccc2c(c1)OCO2)Nc1ccc2nsnc2c1	1	34*	-7	-11	-33*
COC(=O)c1ccc(NC(=O)C2CCN(c3ncnc4c3nc3n4CCCCC3)CC2)cc1	-3	0	0	nt	0
CC(=O)c1cccc(Nc2cc(C)nc3ccc(C)cc23)c1	-6	-1	-20	-12	-40*
CCc1cccc(C)c1NC(=O)CN1C(=O)c2ccccc2Sc2ncccc21	-6	4	-1	nt	6
COc1ccc(/C=N/NC(=O)c2cccc([N+](=O)[O-])c2)cc1OC(=O)c1ccccc1	-4	-2	-5	?	-9
Cc1c(C)n(Cc2ccc(F)cc2)c2ccc(C(=O)NCCN3CCOCC3)cc12	-1	6	-19	1	-30*
Cc1cn2c(=O)cc(COc3cccc(NC(=O)c4cccc(F)c4)c3)nc2s1	5	1	0	nt	-6
Cc1nn(C)c2c1c(-c1ccccc1)cc(=O)n2Cc1c(F)cccc1Cl	8	3	2	nt	8
COc1cc(CNCC(C)C)c(Br)cc1OCC(=O)NCc1ccccc1	-2	7	0	-7	-12
CCNC(=S)N/N=C1\CCCCc2ccccc21	0	2	-1	-6	10
CCCCCCCCCCOC(=O)Cn1c(COc2cccc(C)c2)[n+](C)c2ccccc21	-7	116*	7	-9	-19
O=C(COc1ccccc1Cl)N1CCN(c2ccc([N+](=O)[O-])c(N3CCCCC3)c2)CC1	0	7	4	14	1
COc1cccc(CC(=O)N2CCN(c3ccccc3[N+](=O)[O-])CC2)c1	-9	5	-8	-21	-40*
C=CCC(NC(=O)N(C)C)(C(C)=O)C(=O)OC (stereo not given)	7	nt	nt	18	nt
NC(=O)C1CCN(C2=C(Cl)C(=O)c3ccccc3C2=O)CC1	-11	4	-2	-75*	1
COc1ccc(CNC[C@@H](CCCCN(C)Cc2ccc(OC)cc2)N2C[C@H](c3ccccc3)N(CCc3ccc(Cl)c(Cl)c3)C(=O)C2=O)cc1	-13	39*	0	-7	126
O=C(Cn1cc(COc2ccc(Br)cc2)nn1)c1ccc(O)cc1	-9	nt	nt	16	nt
O=C(CC(NS(=O)(=O)c1ccc(Cl)cc1)c1ccco1)NCc1ccco1 (stereo not given)	-2	9	-4	-3	-38*
COc1ccc(-c2csc(N(CCCN(C)C)C(=O)c3cccs3)n2)cc1	-51	18	-15	-58*	-15
